According to the supplement of paper PMC8728848:
This excerpt belongs to a sample that is enriched for the strongest signals.

Columns and labels:
Assay in all cases: glycan array binding signal (z-score within array); higher = stronger binding
Conditions in all cases: glycan notation: IUPAC condensed, linker removed
[1] = target: Fuc(a1-2)Gal(b1-3)GlcNAc(b1-3)Gal(b1-4)Glc
How it was run: (§1)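 Glycan array data were curated from 3228 arrays in the Consortium for Functional Glycomics database and kept only where the protein sequence was available. Glycan names were converted to IUPAC-condensed notation, and columns mapping to the same glycan were averaged. The binding signal is a within-array Z-score, averaged across arrays of the same protein sequence at different concentrations or buffers and across linkers. Negative Z-scores can be read as non-binding.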

Fuc(a1-4)GlcNAc = target: Fuc(a1-4)GlcNAc
How it was run: as §1

[2] = target: Gal(b1-4)GalNAc(b1-3)[Fuc(a1-2)]Gal(b1-4)GlcNAc
How it was run: as §1

Gal(b1-4)Glc = target: Gal(b1-4)Glc
How it was run: as §1

Gal(b1-4)Glc6S = target: Gal(b1-4)Glc6S
How it was run: as §1

[3] = target: Gal(b1-4)GlcNAc(b1-3)Gal(b1-4)[Fuc(a1-3)]GlcNAc(b1-3)Gal(b1-4)[Fuc(a1-3)]GlcNAc
How it was run: as §1

[4] = target: Gal(b1-4)GlcNAc(b1-6)GalNAc
How it was run: as §1

Gal4S(b1-4)GlcNAc = target: Gal4S(b1-4)GlcNAc
How it was run: as §1

[5] = target: GalNAc(b1-3)Gal(a1-4)Gal(b1-4)GlcNAc
How it was run: as §1

GlcNAc(b1-3)Gal = target: GlcNAc(b1-3)Gal
How it was run: as §1

Kdn(a2-3)Gal(b1-4)GlcNAc = target: Kdn(a2-3)Gal(b1-4)GlcNAc
How it was run: as §1

[6] = target: Man(a1-2)Man(a1-2)Man(a1-3)Man
How it was run: as §1

[7] = target: Man(a1-2)Man(a1-3)[Man(a1-2)Man(a1-6)]Man(a1-6)[Man(a1-2)Man(a1-2)Man(a1-3)]Man(b1-4)GlcNAc(b1-4)GlcNAc
How it was run: as §1

Man(a1-6)Man = target: Man(a1-6)Man
How it was run: as §1

Neu5Ac(a2-3)Gal = target: Neu5Ac(a2-3)Gal
How it was run: as §1

[8] = target: Neu5Ac(a2-3)Gal(b1-3)GalNAc(b1-4)[Neu5Ac(a2-3)]Gal(b1-4)Glc
How it was run: as §1

[9] = target: Neu5Ac(a2-3)Gal(b1-4)[Fuc(a1-3)]GlcNAc(b1-3)Gal(b1-4)[Fuc(a1-3)]GlcNAc(b1-3)Gal(b1-4)[Fuc(a1-3)]GlcNAc
How it was run: as §1

[10] = target: Neu5Ac(a2-3)[Neu5Ac(a2-6)]GalNAc
How it was run: as §1

Neu5Ac(a2-6)Gal(b1-4)Glc = target: Neu5Ac(a2-6)Gal(b1-4)Glc
How it was run: as §1

[11] = target: Neu5Ac(a2-6)Gal(b1-4)GlcNAc(b1-2)Man(a1-3)[Gal(b1-4)GlcNAc(b1-2)Man(a1-6)]Man(b1-4)GlcNAc(b1-4)GlcNAc
How it was run: as §1

Neu5Gc(a2-6)GalNAc = target: Neu5Gc(a2-6)GalNAc
How it was run: as §1

[12] = target: Neu5Gc(b2-6)Gal(b1-4)GlcNAc
How it was run: as §1

B1: RfpC (Mycobacterium tuberculosum), O07747 (protein)
chain: MHHHHHHSSGRENLYFQGHMASKSAMAAGLVTASMSLSTAVAHAGPSPNWDAVAQCESGGNWAANTGNGKYGGLQFKPATWAAFGGVGNPAAASREQQIAVANRVLAEQGLDAWPTCGAASGLPIALWSKPAQGIKGS
**Q.** Which results are given for B1?
**A.** glycan array binding signal (z-score) [1]: 0.546; glycan array binding signal (z-score) (Fuc(a1-4)GlcNAc): -1.09; glycan array binding signal (z-score) [2]: 3.48; glycan array binding signal (z-score) (Gal(b1-4)Glc): -0.11; glycan array binding signal (z-score) (Gal(b1-4)Glc6S): 4.01; glycan array binding signal (z-score) [3]: -0.25; glycan array binding signal (z-score) [4]: -0.822; glycan array binding signal (z-score) (Gal4S(b1-4)GlcNAc): 0.815; glycan array binding signal (z-score) [5]: 3.74; glycan array binding signal (z-score) (GlcNAc(b1-3)Gal): -0.187; glycan array binding signal (z-score) (Kdn(a2-3)Gal(b1-4)GlcNAc): -0.421; glycan array binding signal (z-score) [6]: 2.92; glycan array binding signal (z-score) [7]: -0.745; glycan array binding signal (z-score) (Man(a1-6)Man): -0.622; glycan array binding signal (z-score) (Neu5Ac(a2-3)Gal): 0.641; glycan array binding signal (z-score) [8]: -0.923; glycan array binding signal (z-score) [9]: -0.798; glycan array binding signal (z-score) [10]: 0.475; glycan array binding signal (z-score) (Neu5Ac(a2-6)Gal(b1-4)Glc): 0.057; glycan array binding signal (z-score) [11]: -0.731; glycan array binding signal (z-score) (Neu5Gc(a2-6)GalNAc): 1.8; glycan array binding signal (z-score) [12]: 3.14
